Hits are enriched below; roughly 3% of the tested compounds scored in any of these assays.
IP6K1 inhibitor: Primary qHTS assay for small molecule inhibitors of Inositol hexaphosphate kinase 1 (IP6K1); AID 1645851, 2021; Inositol hexakisphosphate kinase 1 (Homo sapiens), Q92551; IP6K1 kinase, ADP-Glo luminescence, 2 h; hits give low values; activity change, % (series mostly up to about 58 µM); 0.81% of 140,000 active; in the data active means activity change below about -25%; further: on the % scale 0 is the no-effect control and ±100 the full control effect
Target sequence (Q92551 whole entry, looked up): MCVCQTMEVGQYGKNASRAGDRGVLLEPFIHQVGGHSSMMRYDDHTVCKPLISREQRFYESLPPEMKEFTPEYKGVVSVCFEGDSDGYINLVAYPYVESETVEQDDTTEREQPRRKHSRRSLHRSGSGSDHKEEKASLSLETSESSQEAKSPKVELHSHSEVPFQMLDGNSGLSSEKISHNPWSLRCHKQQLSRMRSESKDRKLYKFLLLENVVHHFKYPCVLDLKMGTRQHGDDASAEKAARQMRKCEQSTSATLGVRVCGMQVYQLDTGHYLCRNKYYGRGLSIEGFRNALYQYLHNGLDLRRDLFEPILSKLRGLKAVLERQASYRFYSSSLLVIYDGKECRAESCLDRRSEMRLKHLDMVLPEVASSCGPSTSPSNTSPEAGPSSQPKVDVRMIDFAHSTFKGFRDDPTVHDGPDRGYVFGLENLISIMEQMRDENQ
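ADP-Glo luminescence measures ADP made by human IP6K1 during a 2 h RT reaction with ATP/IP6 (mix at 1.3 mM/130 uM); top library doses 57.5 and 19.1 uM final.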
KDM5B inhibitor: Primary screen for KDM5B Histone Demethylases FDH-coupled qHTS. 2.6% of 220,000 active. AID 1347165, 2019. Potency, µM (top dose mostly 57.7 µM), most hits filed as inhibitors. KDM5B demethylase, FDH-coupled NADH fluorescence (FDH is formaldehyde dehydrogenase). Lysine-specific demethylase 5B (Homo sapiens), Q9UGL1; further: potency means the concentration at half of the fitted maximal effect; 0% is about no effect; nearly all actives have a fitted effect of over 70% in size
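Coupled FDH/NAD⁺ fluorescence readout. KDM5BΔAP 200 nM final; compound titration, 10 min RT preincubation; substrate mix 12.5 µM H3K4me3, 25 µM 2-OG, 50 µM Fe(II), 100 µM ascorbate, 0.25 mM NAD⁺, 0.25 U/mL FDH; ΔRFU over 30 min.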
SNCA expr inh: Primary qHTS assay for inhibitors of alpha-synuclein gene (SNCA) expression. HEK-293 SNCA-luciferase knock-in, luminescence, 24 h. Potency, µM (highest dose often 57.2 µM), inactives show at the highest dose activity change, negative = inhibition, hits mostly inhibitors. 0.17% of 140,000 active. AID 1671194, 2021;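 further: potency means the concentration at half of the fitted maximal effect; plate controls were DMSO cells for no effect and cell-free wells for full effect; nearly all actives have a fitted effect of over 45% in size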
SNCA viab count: GF-AFC viability counterscreen for inhibitors of alpha-synuclein gene (SNCA) expression | HEK-293-SNCA-luc viability, GF-AFC fluorescence, 24 h | Potency, µM (top dose mostly 57.1 µM), inactives show at the top dose activity change, negative = cytotoxicity, most hits filed as cytotoxic | 0.12% of 150,000 active;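 further: potency means the concentration at half of the fitted maximal effect; 0% = DMSO-treated cells and -100% = medium-only wells without cells; nearly all actives have a fitted effect of over 30% in size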
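HEK-293-SNCA-luc cells (1500/well) plated 24 h, then exposed 24 h to a dilution series; GF-AFC added 30 min at 37C, fluorescence 405/540 nm; normalised to medium-only and DMSO wells, Hill fit.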
* hit, by the source's call; i = inactive; ? = inconclusive; . = not tested or not shown; ! = repeats disagree; [ ] = remark or other dose. Unless noted, the call rests on the fitted dose curve; in most records, active means well fitted curve in the direction sought with a large enough effect; inconclusive means small, poorly fitted or top-dose-only effect, or another doubt; inactive means no such curve, though single readings can be large; an effect the other way counts as inactive or inconclusive.

SMILES	IP6K1 inhibitor	KDM5B inhibitor	SNCA expr inh	SNCA viab count
CCOc1ccc(CC(=O)N2CCC3(CC2)N=C(c2ccc(Cl)cc2)NO3)cc1	-13	16µM*	6%	8%
COc1ccc(-c2nnc3ccc(N4CCC(c5ccccc5)CC4)nn23)nc1	1	35µM*	2%[87.6 µM]	1%[87.6 µM]
COc1ccc(C(=O)NC2CCN(Cc3cccc(-c4ccc(F)c(F)c4)c3)CC2)cc1	-7	.	?	-13%
O=C(c1cccc2[nH]ccc12)N1CC(Oc2ccc(-c3nc(-c4ccccc4)no3)cc2)C1	4	11µM*	-6%	?
Cc1nc(-c2cccc(Cl)c2)n(Cc2cc(=O)n3ccccc3n2)c(=O)c1CCO	1	32µM*	8%	3%
Cc1ccc(Cl)cc1Nc1ncncc1-c1nc(-c2ccccc2)no1	-6	25µM*	-14%	10%
CCOC(=O)N1CCN(S(=O)(=O)c2ccc(OCC)c(C)c2)CC1	.	i	.	.
CN(C)C(=O)NC1(c2ccccc2)CCN(CCC[C@]2(c3ccc(Cl)c(Cl)c3)CCCN(C(=O)c3ccccc3)C2)CC1	0	.	.	?
O=C(NCCC1CCN(C(=O)Nc2cccc(F)c2)CC1)c1ccccc1	0	i	66%	11%
C[C@@H](O)[C@H](N)C(=O)NCc1nc(-c2cccc(F)c2)c(-c2ccccn2)[nH]1	-1	?	3%	-19%
Cc1oc2ccn(Cc3ccc(F)cc3)c(=O)c2c1C(=O)N1CCN(c2ccccn2)CC1	12	22µM*	-15%	-15%
CC(C)c1nc(N2CCOCC2)ncc1C(=O)O	-15	?	17%	12%
O=C(c1nc(-c2ccc(F)cc2)c2ccccn12)N1CCN(c2ncccn2)CC1	8	28µM*	2%	4%
Cc1noc2c(Nc3ccncc3)cc(-c3ccc(F)cc3)nc12	-9	28µM*	1%[87.6 µM]	1%[87.6 µM]
Cc1ccc(C(=O)N2CC(N3C(=O)c4c(c(C)nn4-c4ccccc4)C3C(C)C)C2)cc1 (stereo unspecified)	8	.	.	.
COc1ccc(Nc2ccnc(N3CCC(C(=O)NC(C)C)CC3)n2)cc1	-20	.	10%	3%[12.5 µM]
Cn1ncc2c(C(=O)NCc3ccc4c(c3)OCO4)cc(-c3ccccc3)nc21	-6	.	-4%	5%
COC[C@@H]1CN(c2ncccn2)C[C@H]1C(=O)NCC(F)(F)F	0	20µM*	-14%	-8%
COCCC1(C(=O)O)CCN(c2ccnc3c(C(F)(F)F)cccc23)CC1	0	i	22%	11%
CC(C)c1noc(CN(C)C(=O)c2cc(-c3cnn(C)c3)nc3ccccc23)n1	-3	28µM*	-7%	2%
COc1ccc(OCC2CN(CCc3ccccc3)S(=O)(=O)c3cnccc3O2)cc1 (stereo unspecified)	-10	.	.	.
COc1ccc([S+](=O)([O-])c2nnn3c2nc(NC2CC2)c2ccccc23)cc1	6	89µM*	1%	-1%
CC1(COc2ccccc2)COc2ccc(C(=O)NCc3cnccn3)cc2N1 (stereo unspecified)	14	i	15%[87.6 µM]	5%[87.6 µM]
O=C(Cc1ccccc1)Nc1cccc(-c2nc3cccnc3s2)c1	-19	?	70%	6%
Cc1ccc(-c2ccccc2CN2CCC(C(=O)N3CCC(c4ccccc4)CC3)CC2)cc1Cl	-7	.	.	.
SMILES	IP6K1 inhibitor	KDM5B inhibitor	SNCA expr inh	SNCA viab count
O=C1NCCCCCCN(Cc2ccccc2)[C@H]2CCC[C@@H]12	9	8.9µM*	-16%	6%
CC(C)(CC(=O)O)CC(=O)N1C[C@@H]2C[C@H](C1)c1ccc(-c3cccc(C(F)(F)F)c3)c(=O)n1C2	4	28µM*	-6%	-11%
O=C(NC1CCN(c2ccc3nnc(C4CC4)n3n2)CC1)C1CCCCC1	3	.	.	.
c1ccc(CCCc2noc(-c3ccc(N4CCOCC4)nc3)n2)cc1	0	35µM*	103%	-2%
CCc1ccc(NC(=O)C2CC(=O)N(c3n[nH]c4cccc(F)c34)C2)cc1 (stereo unspecified)	-4	35µM*	-4%	12%
C=C(C=O)[C@]1(O)C[C@@]2(C)C(=CC1=O)C=C[C@H](OC(=O)/C=C/C=C/[C@H](C)CC)[C@@H]2C	-16	.	.	8.2µM*
Cc1ccc(CC(=O)NCc2nnc3c(-c4nc(C5CC5)no4)cccn23)cc1	5	?	0%	-9%
O=C(NC1CC1)c1nc2cccnc2n(CCc2ccccc2)c1=O	21	.	?	-5%[87.6 µM]
Cc1ccc(C(=O)NC2CCc3nnc(C4CC4)n3CC2)c(=O)[nH]1 (stereo unspecified)	-7	32µM*	16%	-1%
CC(C)c1nc(N2CCCCCC2)ncc1C(=O)O	3	28µM*	6%	-4%
C[n+]1cc2c3c(ccc2c2ccc4cc5c(cc4c21)OCO5)OCO3	-19	.	?	13µM*!
CCOc1ccc(-c2cc3c(=O)n(CCNC(=O)c4cccc5[nH]ccc45)ccn3n2)cc1	-1	28µM*	88%	-15%
CN1CCc2c(sc3c2C(=O)NC(c2ccc(OC(=O)c4ccc(Cl)cc4)cc2)N3)C1 (stereo unspecified)	-2	?	-17%	24%
Cn1c2c(c3ccccc31)CN(C(=O)NC1CCCCC1)CC2	3	?	1%	-1%
CCn1ncc(NC(=O)Cn2ncc3cc(-c4cc(F)ccc4F)ccc32)n1	9	20µM*	-3%	-19%
COc1ccccc1CC(=O)N1CCc2c(nc3cc[nH]n3c2=O)C1	12	28µM*	-20%	6%
CC(C)NC(=O)c1ccc(-c2ccc(N3CCCCCC3)nc2)cc1	6	i	63%	-11%
COc1ccccc1Nc1ncc2c(n1)CN(C(=O)c1ccccc1)CCN2	-10	i	?	1%[87.6 µM]
COc1ccccc1NC(=O)c1c(C)oc2ccn(Cc3ccc(F)cc3)c(=O)c12	25	32µM*	?	-16%
Cc1ccc2c(C(=O)N3CCOCC3)cnn2c1	-11	32µM*	48%[87.6 µM]	2%[87.6 µM]
Cc1ccc(-c2cc(-c3cccnc3)c3cncn3c2)cn1	-8	35µM*	8%[87.6 µM]	-8%[87.6 µM]
Cn1ncc2c(Nc3ccccc3)nc(NC3CCCC3)nc21	.	i	.	.
COc1ccc(CNC(=O)c2cc3c(N4CCCC4)nc(C)cn3n2)c(OC)c1	-10	28µM*	12%	7%

Screening data from PubChem.
